Drawing on PubChem BioAssay (EPA / NIEHS), this text covers AC50 and outcome for 20 compounds.

Records with an inconclusive call do not appear. Activity calls are given as the source filed them. How the source made its calls: active means hit-call score of the fitted dose curve at least 0.9, where 1 is the maximum; inconclusive means response in the unintended direction; inactive means score below 0.9.

Usually AC50 stands for the midpoint of the concentration-response curve, whichever way the signal moves.

Sequence of guinea pig Leukotriene D4 Receptor (LTD4), CYSLTR1 (gene 100135514) (Q2NNR5 whole entry, looked up): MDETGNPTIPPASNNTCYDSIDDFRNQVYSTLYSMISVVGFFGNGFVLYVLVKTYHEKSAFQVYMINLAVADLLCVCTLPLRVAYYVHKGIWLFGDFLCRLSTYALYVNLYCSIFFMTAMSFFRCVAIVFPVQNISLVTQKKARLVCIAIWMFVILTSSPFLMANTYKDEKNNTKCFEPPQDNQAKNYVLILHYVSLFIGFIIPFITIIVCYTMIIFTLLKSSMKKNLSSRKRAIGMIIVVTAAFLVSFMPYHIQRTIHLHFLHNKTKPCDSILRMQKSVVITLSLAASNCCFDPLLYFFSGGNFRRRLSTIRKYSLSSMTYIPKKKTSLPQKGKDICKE
Sequence of human Adenosine A2a Receptor (AdoRA2a), ADORA2A (gene 135) (P29274 whole entry, looked up): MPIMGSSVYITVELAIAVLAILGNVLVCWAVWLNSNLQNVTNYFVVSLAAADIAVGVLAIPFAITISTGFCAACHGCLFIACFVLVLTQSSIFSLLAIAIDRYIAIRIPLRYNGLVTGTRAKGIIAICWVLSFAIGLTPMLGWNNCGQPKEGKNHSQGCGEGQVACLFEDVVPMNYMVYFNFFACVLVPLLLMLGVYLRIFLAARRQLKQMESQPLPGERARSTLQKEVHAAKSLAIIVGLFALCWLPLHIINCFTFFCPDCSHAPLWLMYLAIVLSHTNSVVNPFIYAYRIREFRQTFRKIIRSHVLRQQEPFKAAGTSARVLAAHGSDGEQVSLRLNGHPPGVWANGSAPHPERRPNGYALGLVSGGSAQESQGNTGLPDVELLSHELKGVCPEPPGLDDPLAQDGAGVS
Sequence of guinea pig Opioid, Kappa 1 Receptor (OpiateK), OPRK1 (gene 100135587) (P41144 whole entry, looked up): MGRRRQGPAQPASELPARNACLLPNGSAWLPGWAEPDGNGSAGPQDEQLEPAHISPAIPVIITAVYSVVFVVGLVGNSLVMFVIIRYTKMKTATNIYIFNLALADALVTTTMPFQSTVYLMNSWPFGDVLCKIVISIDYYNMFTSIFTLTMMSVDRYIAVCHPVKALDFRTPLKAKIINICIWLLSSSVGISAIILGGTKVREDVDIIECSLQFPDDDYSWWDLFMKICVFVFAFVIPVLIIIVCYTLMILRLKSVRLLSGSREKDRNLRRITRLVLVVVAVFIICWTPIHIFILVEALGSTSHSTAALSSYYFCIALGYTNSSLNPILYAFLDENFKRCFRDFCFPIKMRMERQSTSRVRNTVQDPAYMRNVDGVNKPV

The first test relates to rat Monoamine Oxidase, MAO-A, Central (MAOAC), gene 29253. Description: NVS_ENZ_rMAOAC: NovaScreen (NVS) Enzymatic Assay for rat Monoamine Oxidase, MAO-A, Central (MAOAC) (AID 2283243).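 Further: potency refers to inhibition seen as signal drop below DMSO baseline.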 As for the experimental part:
NVS_ENZ_rMAOAC is a biochemical, single-readout assay that uses extracted gene-proteins from Rat brain in a tissue-based cell-free assay. Measurements were taken 1.5 hours after chemical dosing in a 96-well plate.NVS_ENZ_rMAOAC is one of one assay component(s) measured or calculated from the NVS_ENZ_rMAOAC assay. It is designed to make measurements of enzyme activity, a form of enzyme reporter, as detected with scintillation counting signals by Lysate-based radiodetection technology.Data from the assay component NVS_ENZ_rMAOAC was analyzed into 1 assay endpoint. This assay endpoint, NVS_ENZ_rMAOAC, was analyzed in the positive analysis fitting direction relative to DMSO as the negative control and baseline of activity. Using a type of enzyme reporter, loss-of-signal activity can be used to understand changes in the enzymatic activity as they relate to the gene Maoa. Furthermore, this assay endpoint can be referred to as a primary readout, because this assay has produced multiple assay endpoints where this one serves a enzymatic activity function. To generalize the intended target to other relatable targets, this assay endpoint is annotated to the oxidoreductase intended target family, where the subfamily is monoamine oxidase.
Binding assays used specific radioligands (tritiated, iodinated) with non-radioactive competitive displacement ligands in agonist or antagonist protocols (as indicated) and various reference compounds and inhibitors to titrate specific binding to receptors and transporters. Most enzyme assays (CYPs, kinases, phosphatases, proteases, HDACs) used recombinant protein and specific substrates (fluorescence mostly, some colorimetric and radioactive) and inhibitors, followed by a biochemical separation of substrate and product. All assays for the biochemical HTS were initially run in duplicate at a single concentration (10 uM for CYP450 assays and 25 uM for all others). […] Each assay was run with positive and negative controls, and concurrent controls on every plate. The follow-up (secondary) screen tested active chemical-pairs in concentration series, as well as a few additional assays not tested in the primary screen, some selected negative inactives, and several cases re-run in the concentration series for confirmatory purposes.
In the case of `Oc1ccc(Cc2ccc(O)cc2)cc1`, the AC50 was 25 µM (active).

`OC(Cc1ccccc1Cl)(Cn1cncn1)C1(Cl)CC1` (stereo not given): the call was inactive.

`O=C1C=CC(=O)c2ccccc21`: the AC50 is 25 µM (active).

For `Oc1c(Cl)cc(Cl)cc1Cl`, the result was inactive.

In the case of `Oc1cc(Cl)c(Cl)cc1Cl`, the AC50 was 16.5 µM (active).

On to `Oc1cccc(-c2ccccc2)c1`, for which the AC50 is 10.9 µM (active).

On to `CCCCCCCCCCCCc1cccc(S(=O)(=O)O)c1`, for which the AC50 is 10.6 µM (active).

A further test concerns guinea pig Leukotriene B4 Receptor (LTB4), gene 100379538. As to the kind of experiment: NVS_GPCR_gLTB4: NovaScreen (NVS) G Protein-Coupled Receptor Assay for guinea pig Leukotriene B4 Receptor (LTB4) (AID 2283247). The procedure:
NVS_GPCR_gLTB4 is a biochemical, single-readout assay that uses extracted gene-proteins from Guinea pig spleen membranes in a tissue-based cell-free assay. Measurements were taken 2 hours after chemical dosing in a 48-well plate.NVS_GPCR_gLTB4 is one of one assay component(s) measured or calculated from the NVS_GPCR_gLTB4 assay. It is designed to make measurements of radioligand binding, a form of binding reporter, as detected with scintillation counting signals by Filter-based radiodetection technology.Data from the assay component NVS_GPCR_gLTB4 was analyzed into 1 assay endpoint. This assay endpoint, NVS_GPCR_gLTB4, was analyzed in the positive analysis fitting direction relative to DMSO as the negative control and baseline of activity. Using a type of binding reporter, loss-of-signal activity can be used to understand changes in the binding as they relate to the gene Ltb4r. Furthermore, this assay endpoint can be referred to as a primary readout, because the performed assay has only produced 1 assay endpoint. To generalize the intended target to other relatable targets, this assay endpoint is annotated to the gpcr intended target family, where the subfamily is rhodopsin-like receptor.
Binding assays used specific radioligands (tritiated, iodinated) with non-radioactive competitive displacement ligands in agonist or antagonist protocols (as indicated) and various reference compounds and inhibitors to titrate specific binding to receptors and transporters. Most enzyme assays (CYPs, kinases, phosphatases, proteases, HDACs) used recombinant protein and specific substrates (fluorescence mostly, some colorimetric and radioactive) and inhibitors, followed by a biochemical separation of substrate and product. All assays for the biochemical HTS were initially run in duplicate at a single concentration (10 uM for CYP450 assays and 25 uM for all others). […]
In the case of `Oc1c(Cl)cc(Cl)cc1Cl`, the result was inactive.

`O=C(O)C1(c2ccc3c(c2)OC[C@H](Cc2ccc(-c4ccccc4)cc2)[C@H]3O)CCCC1`: the AC50 was 0.00229 µM (active).

Regarding `CCCCCCCCCCCCc1cccc(S(=O)(=O)O)c1`, the AC50 is 10.5 µM (active).

For a further test, the target named is guinea pig Leukotriene D4 Receptor (LTD4), CYSLTR1 (gene 100135514) (UniProt Q2NNR5). As to the kind of experiment: NVS_GPCR_gLTD4: NovaScreen (NVS) G Protein-Coupled Receptor Assay for guinea pig Leukotriene D4 Receptor (LTD4) (AID 2283248). The gist of the method:
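Radioligand displacement on guinea pig lung membranes, 1 h incubation, filtration and scintillation counting; DMSO as negative control. Duplicate 25 uM primary screen, then singleton concentration-response up to 50 uM.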
In the case of `O=c1oc2ccccc2c(O)c1C(CC(O)c1ccc(-c2ccc(Br)cc2)cc1)c1ccccc1` (stereo not given), the AC50 is 9.92 µM (active).

Consider `O=C(O)C1(c2ccc3c(c2)OC[C@H](Cc2ccc(-c4ccccc4)cc2)[C@H]3O)CCCC1`, for which the call was inactive.

Regarding `CCOC(=O)CC(=O)CCl`, the result was inactive.

`CCCCOC(C)=O`: the compound was called inactive.

Regarding `CCN(N=O)C(N)=O`, the outcome was inactive.

Take `CCCCCCCCCCCCc1cccc(S(=O)(=O)O)c1`: the AC50 is 22.5 µM (active).

A further test has as its target guinea pig Opioid, Kappa 1 Receptor (OpiateK), OPRK1 (gene 100135587) (UniProt P41144). Description: NVS_GPCR_gOpiateK: NovaScreen (NVS) G Protein-Coupled Receptor Assay for guinea pig Opioid, Kappa 1 Receptor (OpiateK) (AID 2283252).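 Further: active means reduced radioligand binding relative to DMSO.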 The gist of the method: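 Guinea pig cerebellar membranes were incubated with a radioligand for 2 h after compound addition; bound radioactivity was read by filter-based scintillation counting. Loss of specific binding relative to DMSO baseline defined activity; primary screen at 25 uM in duplicate.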
In the case of `O=C1C[C@@H]2OCC=C3CN4CC[C@]56c7ccccc7N1[C@H]5[C@H]2[C@H]3C[C@H]46`, the outcome was inactive.

Consider `O=c1oc2ccccc2c(O)c1C(CC(O)c1ccc(-c2ccc(Br)cc2)cc1)c1ccccc1` (stereo not given), for which the outcome was inactive.

As to `O=C1C=CC(=O)c2ccccc21`, the AC50 was 37.8 µM (active).

With `CCOP(=O)(OCC)OC(=CCl)c1ccc(Cl)cc1Cl`, the AC50 was 18.3 µM (active).

Take `N#CCCC(Br)(C#N)CBr` (stereo not given): the result was inactive.

Regarding `Nc1c(Oc2ccccc2)cc(O)c2c1C(=O)c1ccccc1C2=O`, the compound was called inactive.

For another test, the target named is human Adenosine A1 Receptor (AdoRA1), ADORA1 (gene 134) (UniProt P30542). Description: NVS_GPCR_hAdoRA1: NovaScreen (NVS) G Protein-Coupled Receptor Assay for human Adenosine A1 Receptor (AdoRA1) (AID 2283254). The gist of the method: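 Radioligand competition binding on human cortical membranes, 1 h after compound addition; bound radioactivity read by filtration and scintillation counting. Loss of signal versus DMSO baseline scored as displacement; primary screen duplicate at 25 uM, actives retested in concentration series.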
Sequence of human Adenosine A1 Receptor (AdoRA1), ADORA1 (gene 134) (P30542 whole entry, looked up): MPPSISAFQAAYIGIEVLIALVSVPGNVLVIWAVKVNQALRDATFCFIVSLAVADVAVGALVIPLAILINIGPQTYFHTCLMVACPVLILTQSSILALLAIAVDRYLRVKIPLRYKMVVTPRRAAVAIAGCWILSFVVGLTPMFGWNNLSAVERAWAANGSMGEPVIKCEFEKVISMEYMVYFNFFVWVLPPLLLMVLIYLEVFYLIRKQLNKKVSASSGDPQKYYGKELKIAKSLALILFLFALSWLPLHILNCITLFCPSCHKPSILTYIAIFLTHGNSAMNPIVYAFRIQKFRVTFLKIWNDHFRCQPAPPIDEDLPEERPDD
For the compound `O=c1oc2ccccc2c(O)c1C(CC(O)c1ccc(-c2ccc(Br)cc2)cc1)c1ccccc1` (stereo not given), the concentration at half-maximal activity (AC50) was 23.9 µM (active).

Turning to `Cc1cc(C(C)(C)c2ccc(O)c(C)c2)ccc1O`, the AC50 was 8.39 µM (active).

Take `CCOP(=O)(OCC)OC(=CCl)c1ccc(Cl)cc1Cl`: the call was inactive.

For the compound `Cc1ccccc1OP(=O)(Oc1ccccc1C)Oc1ccccc1C`, the compound was classed as inactive.

`CCCCOC(C)=O`: the compound was classed as inactive.

In a further test the target is human Adenosine A2a Receptor (AdoRA2a), ADORA2A (gene 135) (UniProt P29274). Description: NVS_GPCR_hAdoRA2a: NovaScreen (NVS) G Protein-Coupled Receptor Assay for human Adenosine A2a Receptor (AdoRA2a) (AID 2283256). The gist of the method:
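Cell-free radioligand binding on membranes from HEK293 expressing the receptor; competitive displacement read 1.5 h after dosing by filter-based scintillation counting. Primary screen in duplicate at 25 uM; actives followed in concentration series, with DMSO as baseline.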
Consider `Cc1cccc(OP(=O)(Oc2cccc(C)c2)Oc2cccc(C)c2)c1`, for which the result was inactive.

For `Cc1cc(C(C)(C)c2ccc(O)c(C)c2)ccc1O`, the compound was called inactive.

Regarding `[Cl][Sn]([c]1ccccc1)([c]1ccccc1)[c]1ccccc1`, the compound was called inactive.
